Measured values published in PubChem BioAssay AID1159580 (chemical genetic matrix, 2015).
The whole screen tested about 5,500 compounds, of which about 2,000 (36%) were called active. Inconclusive results (about 18%) are left out. Cut-off read from the data, not from the text of the source: active = normalized growth mostly below about 0.91 (no sharp cut-off); inconclusive = no clear call, values can overlap the other calls; inactive = mostly above about 0.92. Some of the results follow.

Experiment: chemical genetic growth profiling, strain panel (AID 1159580);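 note: tested at 20 µM; growth read once vehicle control cultures reached saturation at 30 °C; 1 = growth at the plate median or of vehicle wells; lower values mean less growth of the strain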
Settings: S. cerevisiae deletion strains, growth OD

Measured: normalized growth

Nc1cc(=O)[nH]c(N)n1
inactive: locus YAL040C, strain CLN3, active compounds read low 1.01 | locus YCL061C, strain MRC1 (second series), active compounds read low 0.991 | locus YDR150W, strain NUM1, active compounds read low 0.978 | locus YDR363W, strain ESC2, active compounds read low 0.953 | locus YER002W, strain NOP16, active compounds read low 1.01 | locus YMR307W, strain GAS1, active compounds read low 0.981 | locus YNL128W, strain TEP1, active compounds read low 0.984 | locus YNL175C, strain NOP13, active compounds read low 1.01 | locus YNL197C, strain WHI3, active compounds read low 0.987 | locus YNL224C, strain SQS1, active compounds read low 1.01 | locus YNL322C, strain KRE1, active compounds read low 1 | locus YOR083W, strain WHI5 (second series), active compounds read low 1.02 | locus YPL241C, strain CIN2, active compounds read low 1.01

CC(C)(C)c1ccc(C(=N)SC(C(=O)C(F)(F)F)c2ccccc2)cc1 (centres undefined)
inactive: locus YAR019C, strain CDC15, active compounds read low 0.987 | locus YBL105C, strain PKC1, active compounds read low 0.994 | locus YBR135W, strain CKS1, active compounds read low 0.994 | locus YBR136W, strain MEC1, active compounds read low 0.985 | locus YBR160W, strain CDC28, active compounds read low 0.994 | locus YDL017W, strain CDC7, active compounds read low 0.998 | locus YDL028C, strain MPS1, active compounds read low 0.989 | locus YDL101C, strain DUN1, active compounds read low 0.992 | locus YDL108W, strain KIN28, active compounds read low 0.987 | locus YDL132W, strain cdc53, active compounds read low 0.989 | locus YDL214C, strain PRR2, active compounds read low 0.916 | locus YDR052C, strain DBF4, active compounds read low 0.993 | locus YDR054C, strain cdc34, active compounds read low 0.986 | locus YDR226W, strain ADK1, active compounds read low 0.993 | locus YDR477W, strain SNF1, active compounds read low 0.865 | locus YER123W, strain YCK3, active compounds read low 0.877 | locus YER133W, strain GLC7, active compounds read low 0.942 | locus YFL009W, strain cdc4, active compounds read low 0.991 | locus YFL029C, strain CAK1, active compounds read low 0.982 | locus YFR003C, strain YPI1, active compounds read low 0.986 | locus YFR019W, strain FAB1, active compounds read low 0.884 | locus YFR028C, strain CDC14, active compounds read low 0.985 | locus YGR040W, strain KSS1, active compounds read low 0.894 | locus YGR052W, strain FMP48, active compounds read low 0.96 | locus YGR092W, strain DBF2, active compounds read low 0.887 | locus YHR079C, strain IRE1, active compounds read low 0.804 | locus YHR082C, strain KSP1, active compounds read low 0.766 | locus YHR205W, strain SCH9, active compounds read low 0.778 | locus YIL147C, strain SLN1, active compounds read low 0.992 | locus YJL095W, strain BCK1, active compounds read low 0.868 | locus YJL128C, strain PBS2, active compounds read low 1.02 | locus YJL157C, strain FAR1, active compounds read low 0.966 | locus YJR016C, strain ILV3, active compounds read low 0.995 | locus YJR066W, strain TOR1 (second series), active compounds read low 0.931 | locus YJR066W, strain TOR1, active compounds read low 0.859 | locus YKL048C, strain ELM1, active compounds read low 0.96 | locus YKL067W, strain YNK1, active compounds read low 0.951 | locus YKL101W, strain HSL1, active compounds read low 0.875 | locus YKL193C, strain SDS22, active compounds read low 0.986 | locus YKL203C, strain TOR2, active compounds read low 0.98 | locus YLR113W, strain HOG1, active compounds read low 0.901 | locus YLR133W, strain CKI1, active compounds read low 0.887 | locus YLR403W, strain SFP1, active compounds read low 0.89 | locus YML070W, strain DAK1, active compounds read low 0.9 | locus YMR001C, strain CDC5, active compounds read low 0.983 | locus YMR205C, strain PFK2 (second series), active compounds read low 0.941 | locus YMR277W, strain FCP1, active compounds read low 0.993 | locus YNL006W, strain LST8, active compounds read low 0.997 | locus YNL020C, strain ARK1, active compounds read low 0.884 | locus YNL161W, strain CBK1, active compounds read low 0.993 | locus YNL183C, strain NPR1, active compounds read low 0.863 | locus YNL207W, strain RIO2, active compounds read low 0.99 | locus YNL222W, strain SSU72, active compounds read low 0.989 | locus YNL307C, strain MCK1 (second series), active compounds read low 0.794 | locus YOL078W, strain AVO1, active compounds read low 0.994 | locus YOL136C, strain PFK27, active compounds read low 0.901 | locus YOR061W, strain CKA2, active compounds read low 0.885 | locus YOR119C, strain RIO1, active compounds read low 0.979 | locus YOR231W, strain MKK1, active compounds read low 0.938 | locus YOR329C, strain SCD5, active compounds read low 0.988 | locus YPL031C, strain PHO85, active compounds read low 0.872 | locus YPL153C, strain RAD53, active compounds read low 0.909 | locus YPL204W, strain HRR25, active compounds read low 0.905 | locus YPL209C, strain IPL1, active compounds read low 0.99 | locus YPR025C, strain CCL1, active compounds read low 0.995 | locus YPR106W, strain ISR1, active compounds read low 0.988 | locus YPR111W, strain DBF20, active compounds read low 0.977 | strain NNK1, active compounds read low 0.982 | strain TSCII, active compounds read low 0.985
active: locus YHR030C, strain SLT2, active compounds read low 0.471 | locus YPL256C, strain CLN2, active compounds read low 0.846
